Experimental findings from ChEMBL document CHEMBL1961873, “Compounds: GSK PKIS; Assays: Nanosyn kinase panel” (2012) are described below.

Each structure is given as a SMILES string.

The inhibition is the relative decrease from the control value, in per cent.

Test [1] deals with Tyrosine-protein kinase SYK (Homo sapiens) (UniProt P43405). As to conditions: at 1 µM.
Test [2] addresses T1, Tyrosine-protein kinase Tec (Homo sapiens) (UniProt P42680).
T1 sequence (whole entry): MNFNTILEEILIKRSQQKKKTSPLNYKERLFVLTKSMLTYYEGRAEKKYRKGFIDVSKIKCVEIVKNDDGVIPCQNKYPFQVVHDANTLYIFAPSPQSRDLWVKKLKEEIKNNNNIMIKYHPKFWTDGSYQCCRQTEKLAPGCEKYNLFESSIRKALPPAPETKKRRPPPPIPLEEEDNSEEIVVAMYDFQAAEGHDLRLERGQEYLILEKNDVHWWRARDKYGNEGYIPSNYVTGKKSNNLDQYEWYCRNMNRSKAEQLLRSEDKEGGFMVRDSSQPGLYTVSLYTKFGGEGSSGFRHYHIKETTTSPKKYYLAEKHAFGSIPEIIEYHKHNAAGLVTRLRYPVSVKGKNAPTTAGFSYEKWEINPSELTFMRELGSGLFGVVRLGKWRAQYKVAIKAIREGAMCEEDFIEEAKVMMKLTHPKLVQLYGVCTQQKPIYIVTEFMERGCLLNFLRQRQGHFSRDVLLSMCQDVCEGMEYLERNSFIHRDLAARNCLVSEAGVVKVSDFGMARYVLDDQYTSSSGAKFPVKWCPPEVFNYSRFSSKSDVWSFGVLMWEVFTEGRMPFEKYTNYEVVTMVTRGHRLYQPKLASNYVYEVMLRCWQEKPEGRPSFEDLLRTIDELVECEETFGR
The conditions noted are these: at 0.1 µM.

Test [3] addresses T1, Tyrosine-protein kinase Tec (Homo sapiens). The conditions noted are these: at 1 µM.
The target of test [4] is Angiopoietin-1 receptor (Homo sapiens) (UniProt Q02763). The conditions noted are these: at 0.1 µM.
The target is the same in test [5]. As to conditions: at 1 µM.
In test [6] the target is T2, Non-receptor tyrosine-protein kinase TNK1 (Homo sapiens) (UniProt Q13470).
T2 sequence (whole entry): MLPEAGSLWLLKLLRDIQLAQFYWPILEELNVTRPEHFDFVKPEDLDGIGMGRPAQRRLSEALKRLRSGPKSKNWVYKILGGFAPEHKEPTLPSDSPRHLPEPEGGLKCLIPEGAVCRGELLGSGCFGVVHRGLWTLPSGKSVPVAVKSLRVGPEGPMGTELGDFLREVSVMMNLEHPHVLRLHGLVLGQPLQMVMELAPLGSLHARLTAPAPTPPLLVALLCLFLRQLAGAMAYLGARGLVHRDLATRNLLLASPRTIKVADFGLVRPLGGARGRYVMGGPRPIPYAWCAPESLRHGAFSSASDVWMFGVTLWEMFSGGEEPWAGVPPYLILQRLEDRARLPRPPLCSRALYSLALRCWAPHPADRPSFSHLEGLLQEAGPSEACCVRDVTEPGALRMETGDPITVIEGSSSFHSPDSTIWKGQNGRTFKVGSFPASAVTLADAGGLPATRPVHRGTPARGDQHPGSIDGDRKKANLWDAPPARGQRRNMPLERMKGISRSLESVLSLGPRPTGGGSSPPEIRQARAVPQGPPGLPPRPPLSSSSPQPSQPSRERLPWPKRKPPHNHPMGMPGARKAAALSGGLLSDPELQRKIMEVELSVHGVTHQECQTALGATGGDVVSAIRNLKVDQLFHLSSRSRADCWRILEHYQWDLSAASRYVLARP
As to conditions: at 1 µM.

Test [7] concerns the target Activated CDC42 kinase 1 (Homo sapiens) (UniProt Q07912). The conditions noted are these: at 0.1 µM.
For test [8] the target is unchanged. The conditions noted are these: at 1 µM.
Test [9] has as its target High affinity nerve growth factor receptor (Homo sapiens) (UniProt P04629). The conditions noted are these: at 0.1 µM.
The target is the same in test [10]. The conditions noted are these: at 1 µM.
Test [11] concerns the target BDNF/NT-3 growth factors receptor (Homo sapiens) (UniProt Q16620). As to conditions: at 0.1 µM.
For test [12] the target is unchanged. As to conditions: at 1 µM.
Test [13] addresses NT-3 growth factor receptor (Homo sapiens) (UniProt Q16288). As to conditions: at 0.1 µM.
Test [14] has the same target. The conditions noted are these: at 1 µM.
The target of test [15] is T3, Tyrosine-protein kinase TXK (Homo sapiens) (UniProt P42681).
T3 sequence (whole entry): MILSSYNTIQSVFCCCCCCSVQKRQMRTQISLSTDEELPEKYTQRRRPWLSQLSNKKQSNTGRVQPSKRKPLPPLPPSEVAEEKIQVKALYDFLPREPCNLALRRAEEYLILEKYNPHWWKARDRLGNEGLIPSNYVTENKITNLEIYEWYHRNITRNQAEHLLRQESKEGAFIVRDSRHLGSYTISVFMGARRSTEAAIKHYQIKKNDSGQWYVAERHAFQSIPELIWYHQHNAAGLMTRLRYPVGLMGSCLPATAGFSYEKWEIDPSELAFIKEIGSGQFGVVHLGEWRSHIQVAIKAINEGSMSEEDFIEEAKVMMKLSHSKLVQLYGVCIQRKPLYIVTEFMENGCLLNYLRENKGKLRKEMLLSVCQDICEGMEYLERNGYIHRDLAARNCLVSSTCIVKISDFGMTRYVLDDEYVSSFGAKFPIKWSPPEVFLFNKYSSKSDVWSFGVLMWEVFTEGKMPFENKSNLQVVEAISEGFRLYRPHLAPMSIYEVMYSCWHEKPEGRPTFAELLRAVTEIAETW
The conditions noted are these: at 0.1 µM.

Test [16] addresses T3, Tyrosine-protein kinase TXK (Homo sapiens). The conditions noted are these: at 1 µM.
Test [17] has as its target Non-receptor tyrosine-protein kinase TYK2 (Homo sapiens) (UniProt P29597). The conditions noted are these: at 0.1 µM.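 Note: each value is a mean of the inhibition readings.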
The target of test [18] is T4, Dual specificity protein kinase TTK (Homo sapiens) (UniProt P33981).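 Note: reported figures are mean TTK inhibition at 1 µM.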
T4 sequence (whole entry): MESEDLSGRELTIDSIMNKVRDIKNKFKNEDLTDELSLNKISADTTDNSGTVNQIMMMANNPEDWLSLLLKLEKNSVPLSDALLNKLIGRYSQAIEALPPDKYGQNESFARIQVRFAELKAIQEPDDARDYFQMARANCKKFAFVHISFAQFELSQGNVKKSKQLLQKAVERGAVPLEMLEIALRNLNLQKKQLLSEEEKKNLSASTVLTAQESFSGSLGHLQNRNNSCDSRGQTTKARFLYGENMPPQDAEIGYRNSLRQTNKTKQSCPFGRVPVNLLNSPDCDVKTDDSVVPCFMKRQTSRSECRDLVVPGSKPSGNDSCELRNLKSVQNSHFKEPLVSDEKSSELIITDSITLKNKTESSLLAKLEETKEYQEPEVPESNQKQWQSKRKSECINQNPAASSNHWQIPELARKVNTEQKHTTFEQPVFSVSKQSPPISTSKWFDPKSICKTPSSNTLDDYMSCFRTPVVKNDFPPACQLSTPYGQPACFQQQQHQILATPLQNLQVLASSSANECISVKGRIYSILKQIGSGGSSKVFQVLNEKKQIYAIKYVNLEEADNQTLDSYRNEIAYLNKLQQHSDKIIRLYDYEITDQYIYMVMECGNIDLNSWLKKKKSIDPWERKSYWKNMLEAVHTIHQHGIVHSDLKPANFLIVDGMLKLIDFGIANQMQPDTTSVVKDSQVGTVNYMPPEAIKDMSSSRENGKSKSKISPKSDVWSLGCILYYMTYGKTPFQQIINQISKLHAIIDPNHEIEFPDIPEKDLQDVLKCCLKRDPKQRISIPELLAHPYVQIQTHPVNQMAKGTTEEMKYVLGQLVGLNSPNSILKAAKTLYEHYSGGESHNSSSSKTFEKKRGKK
The conditions noted are these: at 1 µM.

Test [19] concerns the target T5, Aurora kinase A (Homo sapiens) (UniProt O14965).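 Note: each reported value is a mean percent inhibition of Aurora-A.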
T5 sequence (whole entry): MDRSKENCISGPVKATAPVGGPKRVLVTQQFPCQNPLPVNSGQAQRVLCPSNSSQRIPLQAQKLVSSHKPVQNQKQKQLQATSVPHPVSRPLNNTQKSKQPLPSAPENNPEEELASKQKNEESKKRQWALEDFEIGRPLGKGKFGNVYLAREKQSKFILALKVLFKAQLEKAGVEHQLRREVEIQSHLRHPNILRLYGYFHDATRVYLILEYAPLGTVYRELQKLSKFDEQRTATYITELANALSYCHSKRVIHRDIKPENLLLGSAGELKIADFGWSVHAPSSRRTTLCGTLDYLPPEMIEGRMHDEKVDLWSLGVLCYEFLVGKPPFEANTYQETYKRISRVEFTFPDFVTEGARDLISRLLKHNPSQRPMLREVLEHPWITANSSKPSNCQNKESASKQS
The conditions noted are these: at 0.1 µM.

The target of test [20] is T2, Non-receptor tyrosine-protein kinase TNK1 (Homo sapiens). As to conditions: at 0.1 µM.

Sequence of High affinity nerve growth factor receptor (Homo sapiens) (P04629 33-796 limits assumed): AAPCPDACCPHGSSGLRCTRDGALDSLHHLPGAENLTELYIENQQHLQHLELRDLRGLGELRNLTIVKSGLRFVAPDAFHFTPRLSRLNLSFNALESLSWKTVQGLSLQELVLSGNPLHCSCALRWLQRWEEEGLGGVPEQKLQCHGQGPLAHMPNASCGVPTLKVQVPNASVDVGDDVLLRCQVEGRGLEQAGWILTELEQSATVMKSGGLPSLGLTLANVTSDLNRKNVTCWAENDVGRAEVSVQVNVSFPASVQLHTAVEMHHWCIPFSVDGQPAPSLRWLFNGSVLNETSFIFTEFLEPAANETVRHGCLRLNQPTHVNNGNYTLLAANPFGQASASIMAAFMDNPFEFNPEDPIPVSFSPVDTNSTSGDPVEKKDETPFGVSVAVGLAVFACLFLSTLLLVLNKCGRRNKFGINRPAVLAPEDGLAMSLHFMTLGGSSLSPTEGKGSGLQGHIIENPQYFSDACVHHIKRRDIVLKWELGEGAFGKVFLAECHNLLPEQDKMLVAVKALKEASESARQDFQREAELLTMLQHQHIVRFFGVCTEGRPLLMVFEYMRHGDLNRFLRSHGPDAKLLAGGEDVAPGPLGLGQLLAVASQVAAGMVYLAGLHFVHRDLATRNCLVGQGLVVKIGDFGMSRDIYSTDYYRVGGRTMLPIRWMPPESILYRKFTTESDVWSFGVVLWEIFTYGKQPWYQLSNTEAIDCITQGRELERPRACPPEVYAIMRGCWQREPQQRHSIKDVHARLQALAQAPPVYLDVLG
Sequence of NT-3 growth factor receptor (Homo sapiens) (Q16288 32-839 limits assumed): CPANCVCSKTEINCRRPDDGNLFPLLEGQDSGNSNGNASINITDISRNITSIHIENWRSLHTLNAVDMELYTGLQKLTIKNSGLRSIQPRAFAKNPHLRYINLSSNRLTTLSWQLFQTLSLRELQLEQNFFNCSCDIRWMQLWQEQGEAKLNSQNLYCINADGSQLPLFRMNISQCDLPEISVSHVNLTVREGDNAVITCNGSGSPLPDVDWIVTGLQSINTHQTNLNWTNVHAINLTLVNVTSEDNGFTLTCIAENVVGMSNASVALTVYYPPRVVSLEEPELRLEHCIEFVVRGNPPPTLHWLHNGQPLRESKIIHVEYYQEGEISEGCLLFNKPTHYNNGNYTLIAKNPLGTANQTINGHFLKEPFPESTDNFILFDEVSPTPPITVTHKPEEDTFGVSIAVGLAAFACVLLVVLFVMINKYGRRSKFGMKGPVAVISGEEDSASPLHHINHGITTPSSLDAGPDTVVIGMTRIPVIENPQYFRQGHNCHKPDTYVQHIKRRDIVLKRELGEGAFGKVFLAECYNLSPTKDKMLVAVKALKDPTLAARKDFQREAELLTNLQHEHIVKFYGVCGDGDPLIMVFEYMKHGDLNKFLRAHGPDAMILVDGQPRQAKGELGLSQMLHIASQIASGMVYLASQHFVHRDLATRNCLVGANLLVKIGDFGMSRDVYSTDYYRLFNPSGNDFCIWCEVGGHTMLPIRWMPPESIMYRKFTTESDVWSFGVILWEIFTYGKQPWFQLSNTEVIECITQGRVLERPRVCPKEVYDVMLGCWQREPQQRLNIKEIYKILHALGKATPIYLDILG
Sequence of Non-receptor tyrosine-protein kinase TYK2 (Homo sapiens) (P29597 whole entry): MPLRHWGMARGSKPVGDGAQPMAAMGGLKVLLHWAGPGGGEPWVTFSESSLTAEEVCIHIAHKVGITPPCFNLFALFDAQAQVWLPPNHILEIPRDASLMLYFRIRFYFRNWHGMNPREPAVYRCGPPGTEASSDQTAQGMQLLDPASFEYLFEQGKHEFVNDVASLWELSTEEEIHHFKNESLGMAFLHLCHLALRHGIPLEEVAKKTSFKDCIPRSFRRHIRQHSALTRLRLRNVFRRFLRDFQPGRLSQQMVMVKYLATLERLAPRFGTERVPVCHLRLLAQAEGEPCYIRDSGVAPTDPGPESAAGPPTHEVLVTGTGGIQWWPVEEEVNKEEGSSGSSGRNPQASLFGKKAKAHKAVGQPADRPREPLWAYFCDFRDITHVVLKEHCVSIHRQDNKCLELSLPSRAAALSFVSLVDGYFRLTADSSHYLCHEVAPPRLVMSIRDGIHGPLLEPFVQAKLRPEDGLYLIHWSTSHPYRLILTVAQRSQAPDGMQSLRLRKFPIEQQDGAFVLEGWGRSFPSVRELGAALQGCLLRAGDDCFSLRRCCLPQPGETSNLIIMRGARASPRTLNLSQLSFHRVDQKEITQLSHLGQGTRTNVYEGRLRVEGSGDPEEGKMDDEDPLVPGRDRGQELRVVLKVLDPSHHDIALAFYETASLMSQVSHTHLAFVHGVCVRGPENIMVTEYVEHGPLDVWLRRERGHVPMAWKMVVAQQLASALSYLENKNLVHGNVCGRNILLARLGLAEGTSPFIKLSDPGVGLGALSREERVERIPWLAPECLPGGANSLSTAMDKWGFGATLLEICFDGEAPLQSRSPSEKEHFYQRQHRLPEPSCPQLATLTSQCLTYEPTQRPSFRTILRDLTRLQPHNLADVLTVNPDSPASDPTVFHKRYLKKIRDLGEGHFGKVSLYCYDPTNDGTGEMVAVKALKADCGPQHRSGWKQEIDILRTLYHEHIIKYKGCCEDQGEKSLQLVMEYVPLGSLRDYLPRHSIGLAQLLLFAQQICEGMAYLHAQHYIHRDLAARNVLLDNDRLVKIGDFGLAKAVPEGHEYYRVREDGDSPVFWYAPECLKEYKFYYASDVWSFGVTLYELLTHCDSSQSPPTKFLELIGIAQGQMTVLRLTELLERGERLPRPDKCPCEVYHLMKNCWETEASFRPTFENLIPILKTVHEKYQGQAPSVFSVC
Sequence of Angiopoietin-1 receptor (Homo sapiens) (Q02763 whole entry): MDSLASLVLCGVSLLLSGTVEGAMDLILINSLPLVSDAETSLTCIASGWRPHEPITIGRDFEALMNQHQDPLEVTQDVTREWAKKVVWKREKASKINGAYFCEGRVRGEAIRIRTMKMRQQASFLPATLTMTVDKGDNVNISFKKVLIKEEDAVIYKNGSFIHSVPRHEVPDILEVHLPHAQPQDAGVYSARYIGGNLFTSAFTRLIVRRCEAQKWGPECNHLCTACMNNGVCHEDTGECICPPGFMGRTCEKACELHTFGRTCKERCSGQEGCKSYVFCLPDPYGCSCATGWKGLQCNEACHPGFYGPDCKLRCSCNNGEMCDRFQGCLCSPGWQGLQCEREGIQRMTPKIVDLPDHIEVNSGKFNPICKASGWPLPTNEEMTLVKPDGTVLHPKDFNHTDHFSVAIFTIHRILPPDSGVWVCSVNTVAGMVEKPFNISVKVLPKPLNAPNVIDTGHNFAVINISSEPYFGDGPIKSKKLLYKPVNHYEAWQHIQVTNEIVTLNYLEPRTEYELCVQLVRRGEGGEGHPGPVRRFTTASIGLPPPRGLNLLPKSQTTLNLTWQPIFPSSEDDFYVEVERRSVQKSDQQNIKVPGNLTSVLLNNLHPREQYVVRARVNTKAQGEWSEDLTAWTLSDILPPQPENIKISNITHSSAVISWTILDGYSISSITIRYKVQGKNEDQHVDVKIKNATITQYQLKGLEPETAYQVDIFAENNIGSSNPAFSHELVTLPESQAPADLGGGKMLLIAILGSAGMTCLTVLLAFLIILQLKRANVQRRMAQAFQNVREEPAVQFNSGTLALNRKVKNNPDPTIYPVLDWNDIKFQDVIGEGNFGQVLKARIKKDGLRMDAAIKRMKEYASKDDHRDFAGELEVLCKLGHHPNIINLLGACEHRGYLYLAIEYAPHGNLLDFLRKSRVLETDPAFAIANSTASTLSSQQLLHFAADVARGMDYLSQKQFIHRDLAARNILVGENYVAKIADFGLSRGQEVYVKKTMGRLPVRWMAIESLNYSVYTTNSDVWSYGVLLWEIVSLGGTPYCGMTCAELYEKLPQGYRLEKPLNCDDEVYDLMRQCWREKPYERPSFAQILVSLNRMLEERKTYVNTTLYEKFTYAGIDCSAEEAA
Sequence of Activated CDC42 kinase 1 (Homo sapiens) (Q07912 whole entry, looked up): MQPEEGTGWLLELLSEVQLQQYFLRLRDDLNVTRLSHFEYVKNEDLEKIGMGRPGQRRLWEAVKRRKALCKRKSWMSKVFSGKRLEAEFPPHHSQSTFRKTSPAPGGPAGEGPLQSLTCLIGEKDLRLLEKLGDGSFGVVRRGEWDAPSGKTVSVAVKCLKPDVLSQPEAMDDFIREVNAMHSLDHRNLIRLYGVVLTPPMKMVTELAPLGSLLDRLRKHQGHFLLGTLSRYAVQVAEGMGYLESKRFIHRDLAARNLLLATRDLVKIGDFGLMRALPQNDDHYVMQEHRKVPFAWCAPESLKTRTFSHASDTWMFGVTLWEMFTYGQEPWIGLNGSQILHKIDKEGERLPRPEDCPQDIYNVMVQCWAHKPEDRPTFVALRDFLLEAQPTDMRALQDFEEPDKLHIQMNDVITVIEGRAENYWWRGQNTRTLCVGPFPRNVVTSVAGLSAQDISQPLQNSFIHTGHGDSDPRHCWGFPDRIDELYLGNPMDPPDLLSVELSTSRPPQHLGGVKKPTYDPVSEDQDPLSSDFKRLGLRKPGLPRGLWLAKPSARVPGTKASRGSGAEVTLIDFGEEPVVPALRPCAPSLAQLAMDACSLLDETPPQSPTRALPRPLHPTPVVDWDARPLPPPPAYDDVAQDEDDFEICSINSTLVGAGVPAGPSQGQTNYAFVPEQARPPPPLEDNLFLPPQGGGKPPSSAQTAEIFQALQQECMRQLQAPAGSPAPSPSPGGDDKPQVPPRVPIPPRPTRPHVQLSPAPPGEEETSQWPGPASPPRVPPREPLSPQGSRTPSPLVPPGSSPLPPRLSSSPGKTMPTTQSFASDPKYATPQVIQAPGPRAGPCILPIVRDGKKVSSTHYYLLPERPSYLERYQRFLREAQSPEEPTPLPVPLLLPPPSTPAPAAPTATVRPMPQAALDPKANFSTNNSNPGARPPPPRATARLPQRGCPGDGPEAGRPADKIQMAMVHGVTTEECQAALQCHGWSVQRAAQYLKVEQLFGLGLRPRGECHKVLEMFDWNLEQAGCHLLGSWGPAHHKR

As to `Cc1cc(O)cc(C)c1/C=C/c1cncc(C(=O)N(C)C)c1`, the inhibition in [1] stood at 2.96%; in [2], 3.84%; in [3] it was 5.03%; in test [4] it was 5.65%; in test [5], 10.7%; in test [6], 1.79%. For the same molecule, the inhibition in test [7] is 1.45%; in test [8] it was 2.24%; in test [9], 2.88%; in test [10], 2.43%; in test [11], 1.59%; in test [12], 0.08%. Also, the inhibition in [13] is 2.73%; in test [14], 1.59%; in [15], 2.92%; in [16], 3.74%; in test [17] it was -1.5%; in test [18], 4.52%. Further, the inhibition in test [19] turned out to be 2.58%.

As to `COc1cccc(-n2nc(C)c3c(N/N=C(\C)c4ccncc4)ncnc32)c1`, the inhibition in [1] is 2.38%; in [2], 1.82%; in test [3], 3.53%; in [4], 0.73%; in test [5], 2.25%; in [20], -1.41%. Also, the inhibition in [6] was 0.13%; in [7] it was -0.22%; in test [8], 0.84%; in test [9], 0.99%; in test [10] it was 2.57%; in test [11] it was -1.2%. Besides, the inhibition in test [12] was 0.69%; in [13], -2.28%; in [14] it was -0.38%; in test [15], 3.18%; in [16], 2.67%; in test [17], 0.67%. In addition, the inhibition is 2.24% in test [18] and 1.27% in test [19].

Take `CN1CCN(C(=O)c2ccc(NC(=O)Nc3ccc(N(C)c4ccnc(Nc5ccc(CS(C)(=O)=O)cc5)n4)cc3)cc2)CC1`: the inhibition is -2.49% in test [1]; 10.1% in [2]; 37.1% in test [3]; 33.2% in test [4]; 67.1% in test [5]; 46.2% in test [20]. Also, the inhibition in [7] was found to be 8.52%; in test [8], 61%; in test [9], 7.78%; in [10], 51%; in test [11] it was 5.61%; in [12] it was 31.5%. For the same molecule, the inhibition in test [13] was 9.24%; in test [14] it was 36.9%; in [15], 33.8%; in test [16], 70.1%; in test [17], -4.74%; in test [18], 8.24%. In addition, in test [19], the inhibition amounted to 84.3%.

`NS(=O)(=O)c1cccc(Nc2cc(-c3ccc(F)cc3)n[nH]2)c1`: the inhibition in [1] is -1%; in test [2], 3.27%; in [3] it was 6.08%; in [4], 0.52%; in test [5], 4.79%; in [20], 2.68%. Besides, the inhibition in test [6] was found to be 16.2%; in test [7] it was 0.5%; in test [8], 2.57%; in test [9] it was 2.83%; in [10] it was 19.2%; in [11], 4.73%. The inhibition in [12] is 26.1%; in test [13], 6.62%; in test [14], 27.9%; in test [15], 3.74%; in [16], 3.31%; in [17], -3.9%. The inhibition in test [19] worked out at 1.29%.
